Laboratory results taken from the supplement of paper PMC12669032.

Legend:
Assay in all cases: growth AUC relative to DMSO control (median of replicates) (fraction); higher = more growth (less inhibition), active = hit call of the paper
Settings in all cases: 20 µM; 24 h;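 active = AUC reduced over 20% with Padj below 0.05 in at least 2 of 3 replicates; inactive = otherwise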
[1] = tested on: Akkermansia muciniphila
Summary of the method: (§1)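 Area under the growth curve was normalised to the plate median of solvent-only wells, or to row and column medians on the industrial chemical plate. Growth curves came from anaerobic gut bacterial monocultures in mGAM at 37 °C, seeded at OD600 0.05 with 20 µM compound (1% DMSO), and read at OD600 hourly for 24 h with the minimum OD set to 0. The value is the median of three biological replicates grown on separate days.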

[2] = tested on: Bacteroides caccae
Summary of the method: as §1

[3] = tested on: Bacteroides clarus
Summary of the method: as §1

[4] = tested on: Bacteroides dorei
Summary of the method: as §1

[5] = tested on: Bacteroides stercoris
Summary of the method: as §1

[6] = tested on: Bacteroides thetaiotaomicron
Summary of the method: as §1

[7] = tested on: Bacteroides uniformis
Summary of the method: as §1

[8] = tested on: Bifidobacterium longum subsp. longum
Summary of the method: as §1

[9] = tested on: Clostridium difficile
Summary of the method: as §1

[10] = tested on: Collinsella aerofaciens
Summary of the method: as §1

Measured: growth AUC

N#Cc1cc(Cl)c(O)c(Cl)c1
inactive: [1] 1.12 | [2] 1 | [3] 1 | [4] 0.982 | [5] 0.935 | [6] 0.994 | [7] 0.947 | [8] 1.03 | [9] 0.997 | [10] 1

CC(Oc1ccc(Cl)cc1Cl)C(=O)NC(C)(C#N)C(C)C (stereo not given)
inactive: [1] 1.27 | [2] 0.944 | [3] 1 | [4] 0.999 | [5] 0.99 | [6] 0.964 | [7] 0.92 | [8] 1.02 | [9] 0.935 | [10] 0.977

Clc1ccc(Sc2cc(Cl)c(Cl)cc2Cl)cc1
inactive: [1] 1.05 | [2] 0.943 | [3] 0.993 | [4] 1.04 | [5] 0.985 | [6] 0.98 | [7] 0.984 | [8] 0.986 | [9] 1 | [10] 0.936

O.O.O=[N+]([O-])c1ccc([O-])cc1.[Na+]
inactive: [1] 1.02 | [2] 0.999 | [3] 1 | [4] 0.988 | [5] 1.09 | [6] 1.02 | [7] 0.989 | [8] 1.08 | [9] 1.04 | [10] 1.02

CCN(CC)c1nc(C)cc(=O)[nH]1
inactive: [1] 1.08 | [2] 0.974 | [3] 1.03 | [4] 1.02 | [5] 1.11 | [6] 0.996 | [7] 0.961 | [8] 1.02 | [9] 1.01 | [10] 1.01

CCCCCCCC/C=C\CCCCCCCCCCCCC
inactive: [1] 0.969 | [2] 0.961 | [3] 0.982 | [4] 1.05 | [5] 0.986 | [6] 0.995 | [7] 0.997 | [8] 0.964 | [9] 1.05 | [10] 1.02

CC(C)N(C(=O)CS(=O)(=O)[O-])c1ccc(F)cc1.[Na+]
inactive: [1] 0.977 | [2] 1.02 | [3] 0.979 | [4] 0.984 | [5] 0.966 | [6] 0.948 | [7] 1.04 | [8] 0.944 | [9] 1.05 | [10] 0.957

c1ccc2[nH]c(-c3cscn3)nc2c1
inactive: [1] 0.73 | [2] 0.997 | [3] 1.01 | [4] 0.973 | [5] 0.947 | [6] 0.974 | [7] 1.02 | [8] 0.976 | [9] 0.985 | [10] 0.985

NC(Cn1cncn1)C(=O)O (stereo not given)
inactive: [1] 0.948 | [2] 0.985 | [3] 0.992 | [4] 0.983 | [5] 1.01 | [6] 1 | [7] 0.998 | [8] 0.966 | [9] 0.981 | [10] 1.01

CCN(CC)C(=O)SCc1ccccc1Cl
inactive: [1] 0.931 | [2] 1.02 | [3] 0.985 | [4] 1 | [5] 1.01 | [6] 0.983 | [7] 0.957 | [8] 0.965 | [9] 0.996 | [10] 1.01

CN(C)C(=O)c1cccnc1S(N)(=O)=O
inactive: [1] 1.05 | [2] 1.01 | [3] 1.04 | [4] 1.03 | [5] 1.01 | [6] 0.988 | [7] 1.04 | [8] 1.02 | [9] 1.05 | [10] 1.01

CC(C)(SC(=O)N1CCCCC1)c1ccccc1
inactive: [1] 0.978 | [2] 0.973 | [3] 0.982 | [4] 1.01 | [5] 0.945 | [6] 0.927 | [7] 0.965 | [8] 1.01 | [9] 0.99 | [10] 1

CCc1cccc(C)c1NC(=O)CS(=O)(=O)[O-].[Na+]
inactive: [1] 0.926 | [2] 1.03 | [3] 0.962 | [4] 1.03 | [5] 0.937 | [6] 1.01 | [7] 0.991 | [8] 0.975 | [9] 1.06 | [10] 1.11

COC(=O)C(C)Oc1ccc(Cl)cc1C (stereo not given)
inactive: [1] 0.866 | [2] 0.999 | [3] 0.996 | [4] 1 | [5] 1.15 | [6] 1 | [7] 1 | [8] 1 | [9] 0.974 | [10] 1.04

CON(C(=O)c1cc(C)oc1C)C1CCCCC1
inactive: [1] 0.96 | [2] 1 | [3] 1 | [4] 1 | [5] 1.04 | [6] 0.972 | [7] 0.997 | [8] 1.03 | [9] 0.972 | [10] 1.03

COc1ccccc1C(=O)NS(=O)(=O)c1ccc(C(=O)NC2CC2)cc1
inactive: [1] 0.895 | [2] 1.01 | [3] 0.994 | [4] 1 | [5] 1.03 | [6] 0.954 | [7] 0.999 | [8] 0.954 | [9] 0.985 | [10] 1.02

Cc1cc(C2CC2)nc(Nc2ccc(O)cc2)n1
inactive: [1] 0.829 | [2] 0.999 | [3] 0.967 | [4] 0.994 | [5] 0.968 | [6] 0.943 | [7] 0.957 | [8] 1.04 | [9] 0.982 | [10] 0.975

COCC(=O)N(c1c(C)cccc1C(=O)O)C(C)C(=O)O (stereo not given)
inactive: [1] 0.834 | [2] 1.02 | [3] 0.979 | [4] 1.01 | [5] 0.917 | [6] 0.967 | [7] 0.974 | [8] 0.907 | [9] 1.04 | [10] 1

c1ccc2c(c1)-c1cccc3c1c-2cc1ccccc13
inactive: [1] 0.981 | [2] 1.05 | [3] 1.03 | [4] 1.04 | [5] 1.08 | [6] 1.02 | [7] 1.03 | [8] 1.06 | [9] 1.02 | [10] 1.01

O=C(NC(=O)c1c(F)cccc1F)Nc1cc(C(F)(F)F)cc(C(F)(F)F)c1Cl
inactive: [1] 0.695 | [2] 0.852 | [3] 0.867 | [4] 0.982 | [5] 0.849 | [6] 0.96 | [7] 0.96 | [8] 0.819 | [9] 1.02 | [10] 1.02

CCNC(=O)[C@@H](C)OC(=O)Nc1ccccc1
inactive: [1] 0.912 | [2] 0.991 | [3] 1.02 | [4] 0.992 | [5] 1.06 | [6] 1.01 | [7] 0.969 | [8] 0.976 | [9] 1.03 | [10] 1.1

COC(=O)C(Cl)Cc1ccc(Cl)cc1 (stereo not given)
inactive: [1] 1.01 | [2] 0.921 | [3] 0.973 | [4] 0.99 | [5] 1.03 | [6] 1.02 | [7] 0.921 | [8] 1.01 | [9] 0.983 | [10] 0.936

O=C(O)Cc1c[nH]c2ccccc12
inactive: [1] 0.904 | [2] 0.973 | [3] 0.976 | [4] 1.03 | [5] 1.02 | [6] 0.98 | [7] 1.01 | [8] 1.01 | [9] 1 | [10] 0.984

O=c1cccc2n1CCn1c-2cccc1=O
inactive: [1] 1.11 | [2] 1.03 | [3] 0.986 | [4] 0.918 | [5] 1 | [6] 0.995 | [7] 1.02 | [8] 0.969 | [9] 0.993 | [10] 0.98

COCCCNc1nc(NC(C)C)nc(SC)n1
inactive: [1] 0.847 | [2] 0.981 | [3] 0.976 | [4] 0.989 | [5] 0.977 | [6] 0.957 | [7] 0.982 | [8] 0.985 | [9] 0.963 | [10] 0.993

CCCCN(C)C(=O)Nc1ccc(Cl)c(Cl)c1
inactive: [1] 0.739 | [2] 0.886 | [3] 0.952 | [4] 0.97 | [5] 1.16 | [6] 0.899 | [7] 0.864 | [8] 0.951 | [9] 0.943 | [10] 1

CC(C)(C)C(=O)C(Oc1ccc(Cl)cc1)n1ccnc1 (stereo not given)
inactive: [1] 1.07 | [2] 0.971 | [3] 0.987 | [4] 0.98 | [5] 1.04 | [6] 0.944 | [7] 0.984 | [8] 1.01 | [9] 0.962 | [10] 0.94

CC(C)N(C(=O)CS(=O)CC(=O)O)c1ccc(F)cc1 (stereo not given)
inactive: [1] 0.994 | [2] 0.965 | [3] 0.94 | [4] 0.969 | [5] 0.988 | [6] 0.987 | [7] 0.958 | [8] 1.03 | [9] 1.01 | [10] 1

NC(=S)Nc1cccc2ccccc12
inactive: [1] 0.997 | [2] 0.892 | [3] 0.991 | [4] 0.835 | [5] 0.978 | [6] 0.945 | [7] 0.951 | [8] 1.06 | [9] 0.896 | [10] 0.909
